CYP2C19 act – human CYP2C19 activators, primary screen, biochemical, luminescence; 96,000 tested, under 10 active; AID 1025, 2008; activation factor at 5 µM; recombinant CYP2C19, luciferin-H EGE luminescence; active compounds read high; 0 = fully inhibited enzyme, 1 = untreated enzyme;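 active means activation factor of at least 2 at 5 µM in the primary screen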;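 further: 0 = wells with 2.5 mM tranylcypromine and 1 = vehicle-only wells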
Target sequence (P33261 whole entry, looked up): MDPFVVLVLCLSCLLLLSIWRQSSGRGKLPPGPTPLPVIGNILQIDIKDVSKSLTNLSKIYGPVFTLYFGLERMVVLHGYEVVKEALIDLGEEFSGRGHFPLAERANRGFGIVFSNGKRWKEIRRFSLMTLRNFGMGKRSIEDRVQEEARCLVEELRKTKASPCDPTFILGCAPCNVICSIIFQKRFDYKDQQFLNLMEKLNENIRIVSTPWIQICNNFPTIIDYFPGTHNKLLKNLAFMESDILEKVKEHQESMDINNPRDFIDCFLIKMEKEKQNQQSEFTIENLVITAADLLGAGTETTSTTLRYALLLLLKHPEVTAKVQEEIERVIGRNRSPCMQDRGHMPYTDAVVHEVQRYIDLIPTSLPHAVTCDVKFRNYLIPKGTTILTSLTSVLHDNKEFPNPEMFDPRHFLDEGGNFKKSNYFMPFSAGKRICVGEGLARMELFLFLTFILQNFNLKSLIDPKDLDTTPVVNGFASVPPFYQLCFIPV
CD11b adhes enh – enhancers of CD11b/CD18 adhesion to fibrinogen, primary screen, K562 cells, luminescence; activation, % at 10 µM; ATPlite luminescence; 0.07% of 93,000 active; Integrin beta-2 (Homo sapiens) + Integrin alpha-M (Homo sapiens), P05107+P11215;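 active means 10 µM primary screen giving 50% or more activity, confirmed by 40% or more on retest at that dose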
CYP2C9 activ – human CYP2C9 activators, primary screen, biochemical, luminescence; 1.4% of 96,000 active; Cytochrome P450 2C9 (Homo sapiens), P11712; activation factor at 5 µM; recombinant CYP2C9, luciferin-H conversion; active compounds read high; factor 1 = untreated enzyme, 0 = blocked;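 active means activation factor of 2 or more for CYP2C9 at a 5 µM dose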;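 further: 0 = sulfaphenazole-blocked wells and 1 = vehicle-only wells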
CYP2C19 inh – blockers of cytochrome P450 2C19 activity – biochemical, luminescence, ADME assay, primary screen; inhibition, % at 5 µM; CYP2C19 Supersomes, luciferin-H EGE luminescence, 30 min; P33261; 21% of 96,000 active; AID 778, 2007;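 active means CYP2C19 inhibition above a set limit at 5 µM in the primary screen, cut at about 50% in these data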;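 further: plate controls were negative control wells for no effect and 2.5 mM tranylcypromine positive control for full effect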
CYP2C9 inhib – blockers of cytochrome P450 2C9 activity – biochemical, luminescence, ADME assay, primary screen | 20% of 96,000 active | inhibition, % at 5 µM | P11712 | CYP2C9 Supersomes, luciferin-H conversion | AID 777, 2007;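 active means blocking of liver enzyme CYP2C9 beyond about 50% at 5 µM, limit read from the data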
Mac1 fbg inh – inhibitors of CD11b/CD18 adhesion to fibrinogen, primary screen, K562 cells, luminescence | Integrin beta-2 (Homo sapiens) + Integrin alpha-M (Homo sapiens), P05107+P11215 | ATPlite luminescence; Mn2+ added to activate the integrin | inhibition, % at 10 µM | 0.54% of 93,000 active;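 active means primary inhibition of 50% or more at 10 µM, then 40% or more on retest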
Numbers without * were called inactive; . = no result given. An excerpt weighted towards active compounds, which were near 28% of everything screened.

SMILES	CYP2C19 act	CD11b adhes enh	CYP2C9 activ	CYP2C19 inh	CYP2C9 inhib	Mac1 fbg inh
C=CCc1cccc(CNc2c(C)n(C)n(-c3ccccc3)c2=O)c1O	0.4	5.6	0.9	56.1*	11.8	1.2
CCCCn1c(SCc2ccc(Cl)cc2)nc2c1c(=O)[nH]c(=O)n2C	0.8	50.0	0.8	18.8	24.9	5.6
O=c1c([N+](=O)[O-])c(N2CCCCC2)c2ccccc2n1-c1ccccc1	1.1	2.2	1.1	-8.9	-12.2	-27.3
Cc1ccc(C(=O)Nc2ccc(Cc3ccncc3)cc2)cc1[N+](=O)[O-]	0.1	-9.2	0.1	90.7*	89.6*	4.0
COc1ccc(OC)c(S(=O)(=O)Nc2ccc(C(N)=O)cc2)c1	0.4	-1.5	0.7	59.9*	29.7	-6.2
Cc1ccc(C(=O)N[C@H](C(=O)OCc2cc(=O)oc3cc(C)ccc23)C(C)C)cc1	.	-1.6	.	.	.	7.2
COC(=O)COc1ccc(=O)n(-c2ccccc2)n1	0.4	-3.8	0.8	62.7*	22.7	9.7
Cc1ccc(C2C(C(=O)c3sc(C)nc3C)=C(O)C(=O)N2CCCN(C)C)o1 (centres undefined)	1.1	-6.6	1.1	-15.0	-6.9	-6.0
CC(C)CN(C(=O)c1cc2ccccc2o1)c1c(N)n(CC(C)C)c(=O)[nH]c1=O	.	0.0	.	.	.	-2.1
COc1ccc(CNC(=O)c2cnccn2)cc1	0.4	-2.4	1.3	57.9*	-29.9	-5.9
COc1ccc(C2C(C#N)=C(N)OC3=C2C(=O)CC(C)C3)c(OC)c1OC (centres undefined)	0.9	3.7	0.4	9.9	58.0*	-5.9
CS(=O)(=O)N(CCc1ccccc1)CC(=O)NCc1ccccn1	0.6	4.2	0.8	35.8	18.4	-1.7
CN(C)C(=O)c1ccccc1Sc1cc(Cl)ccc1Cl	0.2	5.6	1.1	75.3*	-10.2	18.9
Cc1ccccc1C(=O)c1cccn1CC(=O)NCCN1CCN(c2cccc(C)c2C)CC1	0.2	8.0	0.5	83.3*	45.5	41.8
CCOCCCNC(=O)C(C)NS(=O)(=O)c1ccc(C)cc1 (centres undefined)	1	-1.1	1	1.7	-4.2	-14.1
COC(=O)c1ccccc1NC(=O)CSc1nc(N)cc(N)n1	0.7	-3.3	0.9	34.3	5.6	3.7
CCOC(=O)N1CCN(S(=O)(=O)c2cccc3ccc(C)nc23)CC1	0.3	6.5	1.7	65.9*	-68.8	-12.3
CCc1cccc(NC(=O)CN(C)S(=O)(=O)c2cnc[nH]2)c1	0	7.7	0.1	95.4*	94.6*	-24.0
CCCC(=O)Nc1c(C(=O)OCC)[nH]c2ccccc12	0.9	3.6	0.9	11.8	5.3	-5.0
CNc1nc(SC)nc2ccsc12	0.6	-2.0	2.3*	37.1	-129.9	-10.3
O=C(NC(=S)NCCc1ccccc1)c1ccccc1	0.8	-5.1	0.8	19.1	16.1	4.1
CCOC1(OCC)C(c2ccc(Cl)cc2)C(C#N)(C#N)C1(OCC)OCC (centres undefined)	0.6	-1.6	0.5	40.4	48.5	25.8
CCN1CC=C2C(C#N)=C(N)C(C#N)(C#N)C(c3cc(Cl)ccc3Cl)C2C1 (centres undefined)	0.7	-3.3	0.4	34.2	58.6*	5.8
COc1cccc(C(c2nnnn2Cc2ccco2)N2CCN(c3cccc(C)c3C)CC2)c1OC (centres undefined)	0.4	-4.4	0.3	55.5*	70.0*	1.5
CS(=O)(=O)N(CC(=O)NC1CCCCC1)c1cccc(Cl)c1	0.7	-2.2	0.8	30.1	19.4	22.9
SMILES	CYP2C19 act	CD11b adhes enh	CYP2C9 activ	CYP2C19 inh	CYP2C9 inhib	Mac1 fbg inh
N/C(=N\OC(=O)c1ccc(Br)cc1)c1ccccc1	1	-3.1	1	-2.8	4.9	7.9
O=C(c1ccc(C#CC2(O)CCCCC2)cc1)N1CCN(Cc2ccccc2)CC1	0.8	0.4	0.7	23.0	32.8	-8.5
COCCCN(C(C)=O)c1nc(-c2ccc(OC)cc2)cs1	0.7	-1.2	0.7	33.2	34.4	0.8
O=C(CSc1nc2ccccc2c(=O)n1CCCC(=O)N1CCCC1)NCc1ccco1	0.4	.	0.6	64.6*	43.3	.
COc1ccc(Cn2nnnc2C(c2ccc(N(C)C)cc2)N2CCC(C)CC2)cc1 (centres undefined)	0.4	-2.1	0.5	57.5*	52.5*	-1.1
O=S(=O)(c1ccc(Oc2ccc(Br)cc2)cc1)N1CCOCC1	0.2	-9.0	0.4	75.4*	64.1*	83.2
Cc1cc(Cl)c(S(=O)(=O)NCc2ccncc2)cc1OCC(N)=O	0.6	-0.9	0.8	44.8	15.9	18.5
O=C(CCC(=O)c1cccs1)Nc1ccccc1F	0.5	2.7	0.9	52.2*	12.6	-10.3
N#Cc1c(NC(=O)CSc2nnc(-c3ccncc3)n2CC2CCCO2)sc2c1CCCC2 (centres undefined)	0.3	0.6	0.1	69.1*	86.7*	1.2
CCOc1ccc(-c2cc(C(=O)O)c3ccccc3n2)cc1	1.3	-5.1	0.4	-25.2	57.2*	41.4
COc1ccc(N2CCN(C(c3ccccc3)c3nnnn3Cc3ccc(F)cc3)CC2)cc1 (centres undefined)	0.4	-1.2	0.6	63.8*	40.0	5.3
COc1ccc(OC)c(NC(=O)CSc2nnc(Cn3nnc4ccccc43)n2C)c1	0.9	.	1	9.3	-4.5	.
O=c1cc(CN2CCN(C/C=C/c3ccccc3)CC2)c2cc(O)ccc2o1	0.8	-2.0	0.7	17.6	34.8	-3.5
CN(C)c1nc(Nc2ccccc2)nc(N(C)C)n1	0.6	0.3	1	35.8	-3.5	-1.1
O=C(CSc1nnc(-c2ccccc2)o1)NC1CCS(=O)(=O)C1 (centres undefined)	.	1.6	.	.	.	-24.5
COc1ccc(/C=N\NC(=O)C2=NNC(=O)C2C)cc1 (centres undefined)	1	.	1.1	4.0	-10.5	.
COc1ccc(-c2oc(NC(=O)CSc3nncn3C)c(C#N)c2-c2ccc(OC)cc2)cc1	0.6	-0.2	0.4	39.0	58.0*	4.9
CCOc1ccc(N2C(=O)c3cccnc3C2Nc2ccc(C)cc2)cc1 (centres undefined)	0.7	23.0	0.9	27.3	14.4	-10.5
CCN(CC(=O)NC)S(=O)(=O)c1ccc(C)cc1	0.8	-1.5	1.3	21.4	-30.4	-0.6
Cc1ccc(C)c2[nH]c(=O)c(CN(Cc3ccc4c(c3)OCO4)Cc3nnnn3Cc3ccco3)cc12	0.6	2.2	0.2	37.7	75.4*	3.8
COc1ccc(S(=O)(=O)N(C)CC(=O)Nc2cccc(C(C)=O)c2)cc1Cl	0.1	-5.3	1.2	92.9*	-18.3	-27.8
CC(C)CNC(=S)NC(=O)c1ccc(Cl)cc1Cl	.	-3.9	.	.	.	12.3

Screening results: PubChem BioAssay, Sanford-Burnham Center for Chemical Genomics
